The campaign covered roughly 290,000 compounds. About 2,700 (0.93%) were called active. The rule behind the calls is not given here. What follows is part of a selection rich in actives, with near analogues and random picks from the rest.
Target: Eukaryotic translation initiation factor 4H (Homo sapiens) (UniProt Q15056)
Assay: human eIF4H binding inhibitors, primary screen, translation initiation inhibitor project, biochemical, uHTS, fluorescence polarization (AID 2012);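 note: calls also rest on retests at 20 µM and on dose response follow-up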
Conditions: eIF4H fluorescence polarization binding assay, stronger effect = higher value

| Structure (SMILES) | inhibition (at 35 µM) | inhibition (confirmation average, at 20 µM) |
| --- | --- | --- |
| O=C1CCCC(O)=C1N=Nc1ccc(S(=O)(=O)N2CCOCC2)cc1 | 27.7% (inactive) |  |
| CN(Cc1ccccc1)C(=O)c1ccc(NC2=NC3CS(=O)(=O)CC3S2)cc1 (stereo not drawn) | -7.2% (inactive) |  |
| CCCNC(=O)CSc1nc(Cc2ccccc2)nc2ccccc12 | -6.2% (inactive) |  |
| Cc1ccccc1C(=O)N1CCC(C(=O)Oc2ccc(C#N)cc2)CC1 | -15.9% (inactive) |  |
| CCN1CCN(CCNC(=O)c2ccc3c(c2)NC(=O)/C(=C\c2ccc(OC)c(OC)c2)S3)CC1 | 22.4% (inactive) |  |
| COCCCn1c2nc3ccccc3nc2c2c(=O)n(Cc3ccc(Cl)cc3)c(C)nc21 | -0.3% (inactive) |  |
| O=C(N/N=C/c1ccc(OCc2ccccc2)cc1)c1ccc(O)cc1 | -5.8% (inactive) |  |
| COc1cc(CC(=O)NCc2cccs2)cc(OC)c1OC | -15% (inactive) |  |
| CCCCSCCCNC(=O)C1CCC(CNS(=O)(=O)c2ccc(NC(C)=O)cc2)CC1 (stereo not drawn) | 2.4% (inactive) |  |
| Cc1cc2occ(CC(=O)NNC(=O)c3ccccc3F)c2cc1C | -3% (inactive) |  |
| O=C1c2ccccc2C(=O)N1CCOc1ccc(F)cc1 | 0.9% (inactive) |  |
| Cc1cccc(NC(=O)/C(=C\c2ccco2)NC(=O)c2ccccc2)c1 | 57.6% (active) |  |
| COc1ccc(N(CC(=O)NCCSCc2cccc(Cl)c2)S(C)(=O)=O)cc1 | -10.9% (inactive) |  |
| CC(C(=O)Nc1ccc(O)c(C(=O)O)c1)N1C(=O)/C(=C/c2cccs2)SC1=S (stereo not drawn) | -4.3% (inactive) |  |
| COc1ccc(/C=C2\SC(=S)N(CCCC(=O)NC3CCCC3)C2=O)cc1OC | 48.7% (inactive) |  |
| CCOC(=O)C(C)Sc1nnc(CSc2nc3nc(C)cc(C)n3n2)o1 (stereo not drawn) | -7.5% (inactive) |  |
| CS(=O)(=O)C1=NN2C(=N)/C(=C\c3ccc(OCCOc4ccccc4)cc3)C(=O)N=C2S1 | 16.1% (inactive) |  |
| CCN(C(=O)C1CCCN(c2nc(-c3ccc(OC)cc3)no2)C1)c1ccc(OC)cc1 (stereo not drawn) | -11.8% (inactive) |  |
| CSc1nc(-c2ccco2)nn1C(=O)CCc1ccccc1 | -7.7% (inactive) |  |
| CC(CC(=O)N1CCN(S(=O)(=O)c2ccccc2)CC1)n1cncn1 (stereo not drawn) | -2.7% (inactive) |  |
| CCC(C)[C@H](NC(=O)N1CCn2c1nc1ccccc12)C(=O)NCc1ccc(OC)cc1 (stereo partly drawn) | -4.4% (inactive) |  |
| Cc1cc(C)c2nc(NC(=O)C3CCCO3)sc2c1 (stereo not drawn) | -3.8% (inactive) |  |
| Cc1cccc(NS(=O)(=O)c2ccc(C(=O)NCC(C)(C)N3CCOCC3)cc2)c1C | -0.1% (inactive) |  |
| CN(C(=O)C1CCN(c2ncnc3c2nc2n3CCCCC2)CC1)C1CCCCC1 | -2.5% (inactive) |  |
| CC(NC(=O)COc1ccc(-c2ccccc2)cc1)C1CCCO1 (stereo not drawn) | -6.9% (inactive) |  |

| Structure (SMILES) | inhibition (at 35 µM) | inhibition (confirmation average, at 20 µM) |
| --- | --- | --- |
| NC(=O)c1c(Nc2nc3c(F)cccc3s2)sc2c1CCCC2 | 72.6% (active) | 99.1% |
| Cc1ccc(CNC(=O)CCS(=O)(=O)c2ccc3c(c2)CC(C)N3C(=O)C2CC2)o1 (stereo not drawn) | -4.8% (inactive) |  |
| N#CC1=C(N)N(c2ccc(F)cc2)C(=O)C1 | 50% (active) |  |
| C=CCOc1cccc(CNCc2cccnc2)c1 | 10.5% (inactive) |  |
| COc1cnc(-c2ccccn2)nc1Oc1ccc(C(C)(C)C)cc1 | 11.9% (inactive) |  |
| CN(C)S(=O)(=O)c1ccc(N/C=C(\[N+](=O)[O-])S(=O)(=O)c2ccccc2)cc1 | -0.3% (inactive) |  |
| CCCCOC(=O)c1[nH]c(C)c(C(=O)OC)c1C | 4.8% (inactive) |  |
| CCOC(=O)c1c(S(=O)(=O)NCC(=O)Nc2ccc(C)cc2)c(C)n(C)c1C | -0.1% (inactive) |  |
| C=CCNC(=O)CSc1nc2scc(-c3ccco3)c2c(=O)n1CC=C | 49.9% (inactive) |  |
| O=[N+]([O-])c1ccc(NC(=S)N2CCN(c3ccccn3)CC2)cc1 | -4.4% (inactive) |  |
| COc1ccc(CN2CC(C(=O)NCCc3ccc(Cl)cc3)CC2=O)cc1 (stereo not drawn) | -12.2% (inactive) |  |
| O=C1CN(C(=O)c2ccccc2F)C(c2ccc(F)cc2)c2cc(F)ccc2N1 (stereo not drawn) | -4.2% (inactive) |  |
| CCN(CC(=O)NCc1cccs1)C(=O)c1ccccc1F | -2.7% (inactive) |  |
| COc1ccc(Cl)cc1NC(=O)CCN1CCOCC1 | -3.3% (inactive) |  |
| O=c1ccn(Cc2ccccc2Cl)cc1 | -2.8% (inactive) |  |
| COc1ccc(C(C)NC(=S)NC2CCCCC2)cc1OC (stereo not drawn) | -7.9% (inactive) |  |
| CCc1nc2cccnc2n1-c1ccc(C(=O)O)cc1 | 91.6% (active) | 89.8% |
| COc1ccccc1CCNC(=O)c1c(C)nn(CC(C)C)c1Cl | -10.7% (inactive) |  |
| CC(Cc1cccs1)N(Cc1ccc(Cl)cc1)C(=O)c1ccncc1 (stereo not drawn) | -2% (inactive) |  |
| O=C(Nc1ccc(Cl)c(Cl)c1)c1ccccc1NC(=O)C1CC=CCC1C(=O)O (stereo not drawn) | -5.2% (inactive) |  |
| Cc1ccc(Nc2nc(C)cc(C)c2C(N)=O)cc1 | 5.6% (inactive) |  |
| CO/N=C(\N)c1ccc([N+](=O)[O-])cc1 | 0.6% (inactive) |  |
| Cc1cc(/C=C2\SC(=O)N(C)C2=O)c(C)n1-c1cccc(C(=O)O)c1 | 89.5% (active) |  |
| O=C(OCC1O[C@@H](OC(=O)c2cc(O)c(O)c(O)c2)[C@@H](OC(=O)c2cc(O)c(O)c(O)c2)[C@@H](OC(=O)c2cc(O)c(O)c(O)c2)[C@@H]1OC(=O)c1cc(O)c(O)c(O)c1)c1cc(O)c(O)c(O)c1 (stereo partly drawn) | 92% (active) |  |
| CCc1ccccc1NC(=O)CN(C)C(=O)COc1ccc(C)nc1[N+](=O)[O-] | 1.9% (inactive) |  |

| Structure (SMILES) | inhibition (at 35 µM) | inhibition (confirmation average, at 20 µM) |
| --- | --- | --- |
| c1ccc(CCC2=NCCn3cccc32)cc1 | 61.9% (active) |  |
| Cc1ccc(C(=O)Oc2coc(CSc3nnc(NC(=O)c4cccs4)s3)cc2=O)cc1C | 65.8% (active) | 85.6% |
| CN(Cc1ccccc1)CC(O)COc1ccc(CNCc2cc3ccccc3s2)cc1 (stereo not drawn) | -2% (inactive) |  |
| O=S1(=O)CCN(Cc2ccccc2Cl)CC1 | 56.9% (active) | 81.5% |
| CCOC(=O)CNC(=O)CSc1nc2cccnc2n1CC | 5.8% (inactive) |  |
| N[C@@H](Cc1ccccc1)C(=O)N1CCC(C(=O)NCC(=O)Nc2ccc(F)cc2)CC1 | 20% (inactive) |  |
| CC(=O)c1cnc(SCC(=O)O)nc1C | -2.4% (active) | 82.3% |
| Nc1ccc(S(=O)(=O)NC(=O)c2ccccc2)cc1 | -6.9% (active) | 95.5% |
| Cc1cc(=O)oc(C)c1C(=O)NCc1ccc(F)cc1 | 0.5% (inactive) |  |
| N#CC1=C(N)Oc2c(sc3ccccc23)C1c1ccco1 (stereo not drawn) | 74% (active) |  |
| c1coc(-c2nc3nc4ccccc4n3nc2-c2ccco2)c1 | 73.4% (active) |  |
| COc1ccc2[nH]c(=O)c(C3c4cc(OC)c(OC)cc4CCN3C(=O)c3ccco3)cc2c1 (stereo not drawn) | -6.8% (inactive) |  |
| CC(C)(C)C1C/C(=C/c2ccco2)C(=O)/C(=C/c2ccco2)C1 (stereo not drawn) | 71.6% (active) | 82.6% |
| Cc1cc([N+](=O)[O-])ccc1NC(=O)C1CCCO1 (stereo not drawn) | -1.7% (inactive) |  |
| COc1ccc(-c2csc(Nc3ccc(O)cc3)n2)cc1 | 9.7% (inactive) |  |
| O=C(OCc1cc(Cl)ccc1OC(F)F)c1cccnc1 | 54.6% (active) | 83.8% |
| N#Cc1ccccc1CN1C(=O)S/C(=C/c2cccn2-c2cccc(C(=O)O)c2)C1=O | 81.6% (active) | 74.8% |
| Cc1cc(=O)oc(C)c1C(=O)NCCN(C)Cc1ccccc1 | 6.6% (inactive) |  |
| O=S(=O)(c1ccc(F)cc1)N1CC=C(c2ccccc2)CC1 | -1.4% (inactive) |  |
| O=C(COC(=O)C12CC3CC(CC(C3)C1)C2)NCc1ccco1 | 50.9% (active) | 92.2% |
| Cc1ccc2[nH]c3c(c2c1)CN(C(=O)CN1CCN(c2ccccc2)CC1)CC3 | 76.8% (active) |  |
| Cc1ccc(Cn2c(C)nc3c(c2=O)c2nc4ccccc4nc2n3Cc2ccco2)cc1 | 18% (inactive) |  |
| Cc1cc(OC(C)C(=O)NC2CC(C)(C)NC(C)(C)C2)c2c(C)cc(=O)oc2c1 (stereo not drawn) | -0.9% (inactive) |  |
| CCN(CC)S(=O)(=O)c1ccc(N2CC(C(=O)NCc3cccnc3)CC2=O)cc1 (stereo not drawn) | -0.4% (inactive) |  |
| Cc1c(CC(=O)NCCCCCC(=O)O)c(=O)oc2cc3occ(-c4ccccc4)c3cc12 | 6% (inactive) |  |

| Structure (SMILES) | inhibition (at 35 µM) | inhibition (confirmation average, at 20 µM) |
| --- | --- | --- |
| FC(F)(F)C1CCCN(c2nsc3ccccc23)C1 (stereo not drawn) | -3.8% (inactive) |  |
| O=C(Nc1ccc(F)cc1)c1ccc(S(=O)(=O)NCc2cccnc2)cc1 | 10.1% (inactive) |  |
| CN(C(=O)c1ccno1)c1nnc(-c2cccnc2)s1 | -2.8% (inactive) |  |
| Cc1ccccc1C(=O)NC(=S)NC1CC1 | -17.7% (inactive) |  |
| O=C(CCc1ccccc1)NNC(=O)COc1ccc(Cl)cc1 | 0.4% (inactive) |  |
| CC(=O)N(CN1C(=O)C2CC=CCC2C1=O)c1cccc(Cl)c1 (stereo not drawn) | 26% (inactive) |  |
| COc1ccc(Nc2ncnc3ccc(Br)cc23)c(OC)c1 | -9.9% (inactive) |  |
| CCOC(=O)C(Cc1ccccc1)NC(=O)CCC(=O)c1ccc(OC)cc1 (stereo not drawn) | -3.3% (inactive) |  |
| Cc1cc2ccccc2n1CCC(=O)O | 52.4% (active) | 80.5% |
| C=CCn1c(SCc2csc(C)n2)nc2scc(-c3ccc(C)o3)c2c1=O | 4.9% (inactive) |  |
| O=C(N/N=C/c1ccccc1O)C1CCCC1 | -4.4% (inactive) |  |
| COc1cccc(S(=O)(=O)NCc2ccc(C(=O)NCc3ccccn3)cc2)c1 | -1% (inactive) |  |
| Nc1ncc(CN2CCCC(C(=O)Nc3ccc(-c4ccco4)cc3)C2)cn1 (stereo not drawn) | -17.3% (inactive) |  |
| O=C(c1cc(=O)c2ccccc2o1)N1CCN(c2ccccc2)CC1 | 1.2% (inactive) |  |
| Cc1cc(C)cc(NC(=O)CCN2C(=O)c3ccccc3C2=O)c1 | -1.3% (inactive) |  |
| CCOc1ccc(OCC(=O)Nc2c3c(nn2C(C)(C)C)CS(=O)(=O)C3)cc1 | -13.7% (inactive) |  |
| CCC(NC(=O)C1CCCC1)c1ccc(C)cc1 (stereo not drawn) | -4.3% (inactive) |  |
| COc1ccc(-c2nc3n(c(=O)c2C#N)CCS3)c(OC)c1 | 5.3% (inactive) |  |
| CCc1ccccc1S(=O)(=O)Cc1ccc(C(=O)NCCc2ccccc2)o1 | -13% (inactive) |  |
| O=C(Nc1nnc(S(=O)(=O)N2CCCCCC2)s1)c1cccc(Br)c1 | -8.4% (inactive) |  |
| CCOc1ccc(S(=O)(=O)Nc2ccc(OC)nc2)cc1 | -8.8% (inactive) |  |
| CC(C)n1c(COc2ccccc2)nc2ccccc21 | -1.5% (inactive) |  |

Reference: PubChem BioAssay AID2012 (Sanford-Burnham Center for Chemical Genomics, 2009)
